Our source for the binding signal values is PMC7819943, “Rice protein-binding microarrays: a tool to detect cis-acting elements near promoter regions in rice”.

The full ranking holds about 39,000 sequences; the median of “fluorescence intensity (a.u.)” is about 4,300, and the highest 2% start at about 39,000. This is one part of a sample in which the highest values are shown more often than they occur.

This assay deals with T1, OsSMF1 (Oryza sativa, UniProt Q6ZLB0 1-436).
T1 sequence: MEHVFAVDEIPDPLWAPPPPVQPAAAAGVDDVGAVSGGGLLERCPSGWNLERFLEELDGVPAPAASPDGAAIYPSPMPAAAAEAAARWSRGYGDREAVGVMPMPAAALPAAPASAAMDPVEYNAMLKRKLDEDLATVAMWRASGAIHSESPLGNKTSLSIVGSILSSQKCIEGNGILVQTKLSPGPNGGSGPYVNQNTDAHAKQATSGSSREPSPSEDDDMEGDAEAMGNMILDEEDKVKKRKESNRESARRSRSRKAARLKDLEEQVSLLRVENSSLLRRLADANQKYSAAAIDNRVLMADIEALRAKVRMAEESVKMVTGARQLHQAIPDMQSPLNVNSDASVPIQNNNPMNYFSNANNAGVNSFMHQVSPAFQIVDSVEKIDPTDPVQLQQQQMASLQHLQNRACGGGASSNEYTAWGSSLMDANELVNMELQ
Nature of the assay: protein-binding microarray (RPBM); PBS, 2% BSA, 51.3 ng/ul salmon testes DNA, 50 uM zinc acetate, 200 nM TF, 25 C, 1 h; high values mean tight binding. To be noted: protein: recombinant; tags: N-terminal polyhistidine and DsRed monomer fusion (pET32a); chain copies: 2; label: CyDye5-dUTP incorporated in the synthesized complementary strand; 3' TTTTT single-stranded linker to array surface; dsDNA, one strand shown. In a few lines: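 Using Ni–NTA, transcription factors fused N-terminally to polyhistidine and DsRed were purified after expression in E. coli BL21-CodonPlus. These were incubated at 200 nM with a blocked, double-stranded custom Agilent array for 1 h at 25 °C in a buffer containing 50 µM zinc acetate, and the array was washed. The binding signal is per-feature fluorescence intensity (arbitrary units) on an Axon 4000B scanner.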
Take “TTGTGACTTGATTTATCATCAAATGTTCTTTAAACATGACCGGAGTCACCTAGTGCAG”: the binding signal is 3540 fluorescence intensity (a.u.). Consider “TACTTAGCTAGCTAATCGCGTTGCTCTTTCTCGTACTATACGGAGTCACCTAGTGCAG”, for which the binding signal is 20400 fluorescence intensity (a.u.). The figure for “TGTTCATCCAAGGAGATTATCAGGTTGTTTGTATATATAACGGAGTCACCTAGTGCAG” is 26400 fluorescence intensity (a.u.). Regarding “TATGTATGAATGACAACACCGCCACGTCAGCGCCACGTCACGGAGTCACCTAGTGCAG”, the binding signal is 50400 fluorescence intensity (a.u.). In the case of “TGACATGTGGGGCCCACGCTGACTCAGCCGCCACGTCAGACGGAGTCACCTAGTGCAG”, the binding signal was 19600 fluorescence intensity (a.u.). Consider “TAGAGAAAGCAAAGCACATACATAGGCTAATTCTCCTTTACGGAGTCACCTAGTGCAG”, for which the binding signal is 39200 fluorescence intensity (a.u.).

In the case of “GTGCCATCTAAGCGTCACGTCAAACACCACATACCAGGTCCGGAGTCACCTAGTGCAG”, the binding signal was 3140 fluorescence intensity (a.u.). The figure for “TCCCGTCTCGTCCGTCGTCTCCTCCGCTCCTTGCGCCAAGCGGAGTCACCTAGTGCAG” is 3200 fluorescence intensity (a.u.); for “ATCAGCAACAATCAGGCTCCTGTGCGGTAAGTCCAACATTCGGAGTCACCTAGTGCAG” it is 6700 fluorescence intensity (a.u.). Take “GTCCGTCGCGCGTCACCGCGTGCCTCGCCACGCCCACGCCCGGAGTCACCTAGTGCAG”: the binding signal is 5090 fluorescence intensity (a.u.). The figure for “CCAACCAACATCCCACATCGAACCATGCATTATTTATGAACGGAGTCACCTAGTGCAG” is 17300 fluorescence intensity (a.u.); for “GCGGTCGGGCCGGCCCAGGAAATACCAGGCGACGTGGCGGCGGAGTCACCTAGTGCAG” it is 8410 fluorescence intensity (a.u.). The figure for “TAGATCAATGATGTTGCATGCAACTCACGCGACACATGGTCGGAGTCACCTAGTGCAG” is 40000 fluorescence intensity (a.u.). The figure for “CTCTCCTCCTTTCTTCTCCAAGTCAACAGTTCCTACGCTACGGAGTCACCTAGTGCAG” is 3360 fluorescence intensity (a.u.); for “AATAGGAAATAAACATTACTGAGAAAAGGGCTCATGTTGGCGGAGTCACCTAGTGCAG” it is 29300 fluorescence intensity (a.u.). “GACCAAACCTCCAATTAACAAGGTAGTTTAACACACATCACGGAGTCACCTAGTGCAG”: the binding signal was 16100 fluorescence intensity (a.u.). In the case of “ATCTAGACACGCGCGCGCGCGCGCACATATATATATATATCGGAGTCACCTAGTGCAG”, the binding signal is 42600 fluorescence intensity (a.u.). With “GGTCCGGTGTGACACTGTGACCCCGCCGTAACCCCGTAACCGGAGTCACCTAGTGCAG”, the binding signal is 4060 fluorescence intensity (a.u.).

On to “GTGTTCCGCAGCGGCCGGGAGACGCGCCGGCTTGTCCCCTCGGAGTCACCTAGTGCAG”, for which the binding signal was 42300 fluorescence intensity (a.u.). The result for “ACCTTCAAATGCAATTTTACAATGGATTTACCTCAAGCTACGGAGTCACCTAGTGCAG” reads 19200 fluorescence intensity (a.u.); that for “GGCCGCGTAGGCGCCACATCAGCCAAAACCACCATCAAAACGGAGTCACCTAGTGCAG”, 4590 fluorescence intensity (a.u.); that for “GAGGGCGGTTTTGCTGATGTGGCGTTGACGTGGCGATGTTCGGAGTCACCTAGTGCAG”, 27700 fluorescence intensity (a.u.).

In the case of “TTCACAACACTTGCATGAACTCAGGTGTCAATGGTAAGGTCGGAGTCACCTAGTGCAG”, the binding signal was 3560 fluorescence intensity (a.u.).

“CTTGCGATGCGTGGTGAGTGGTGACTGTAATGTAATGGAACGGAGTCACCTAGTGCAG”: the binding signal was 3450 fluorescence intensity (a.u.).

In the case of “TCTTGCCTTCTTGCCCTCCACACTGTCCACGTCTCTCCAACGGAGTCACCTAGTGCAG”, the binding signal was 4650 fluorescence intensity (a.u.).

With “TCAATCATGAGGACATGGTAATATATTGCTTGTGTTGCTTCGGAGTCACCTAGTGCAG”, the binding signal was 3550 fluorescence intensity (a.u.).

Regarding “CTGGACACCTCACGAAGTCTCAAACTGCTGTTTGTTCTCACGGAGTCACCTAGTGCAG”, the binding signal is 4230 fluorescence intensity (a.u.). With “TTGCATCAGGCCCTCTTCAATGATTTAAACAAACAATGGACGGAGTCACCTAGTGCAG”, the binding signal is 52300 fluorescence intensity (a.u.).

For “TCCCCACCCTCCTCCGCAAGCCACGCCTCTCCCCAAAGTTCGGAGTCACCTAGTGCAG”, the binding signal was 65500 fluorescence intensity (a.u.). “TCCAGTTTCGCGTAGCTGCGTGACAGTTCAATTGAACTCTCGGAGTCACCTAGTGCAG”: the binding signal was 3200 fluorescence intensity (a.u.). The result for “AATTATAAAATCCAGAAAATAAACTAAGAACTGAAAACTACGGAGTCACCTAGTGCAG” reads 5060 fluorescence intensity (a.u.). The result for “TTTGATCACCGGTCCGGTCTTAATAACTATGTGGCAGACGCGGAGTCACCTAGTGCAG” reads 3660 fluorescence intensity (a.u.). In the case of “CGGTCGGTCCATCGCCCTCCGTCCCCATCCCCACCGTCACCGGAGTCACCTAGTGCAG”, the binding signal was 41900 fluorescence intensity (a.u.). In the case of “GCTTATCGATAAACTCAGTGTATTTGCATTCAAATTTTGACGGAGTCACCTAGTGCAG”, the binding signal was 3660 fluorescence intensity (a.u.). The figure for “AAACCCAAGCAAACCAGCAGCTACTAAGCAAAGCACAACCCGGAGTCACCTAGTGCAG” is 33900 fluorescence intensity (a.u.). The figure for “GGATTGACGGGGACGCGGTGGTGGCGCCAACGGATGGACGCGGAGTCACCTAGTGCAG” is 6220 fluorescence intensity (a.u.); for “CTTGGTGGTTTTATAGGGTGGTTTCGCTGACGTGGCGTGGCGGAGTCACCTAGTGCAG” it is 44600 fluorescence intensity (a.u.); for “CCACCACGCTTTCCCCGCGCGATGACTCCGCCGCCGCGCCCGGAGTCACCTAGTGCAG” it is 5400 fluorescence intensity (a.u.). In the case of “CTATTGTATGAATTGGCTATAGATGATTTGGAGGCAGTAGCGGAGTCACCTAGTGCAG”, the binding signal was 3800 fluorescence intensity (a.u.).

In the case of “CAAACAAGCCACGTAGATGCCACGTCATCCAAAACCGCCTCGGAGTCACCTAGTGCAG”, the binding signal is 29600 fluorescence intensity (a.u.). The figure for “CCCAAGGAGGATGAGGTGGAGGTGGGAGTGCGCATTGAGGCGGAGTCACCTAGTGCAG” is 4880 fluorescence intensity (a.u.); for “ATGGTGGTTGTGTCTTATATTTTGGAATGGAGGGACTTATCGGAGTCACCTAGTGCAG” it is 21300 fluorescence intensity (a.u.).

Consider “CGCGCGAGTGCTAGGAAGCTGAGTCACGCCCGCCCTCCTCCGGAGTCACCTAGTGCAG”, for which the binding signal is 10700 fluorescence intensity (a.u.).

For the sequence “GCGCCGCCGGCGCCGCGGCGCGGCCGATGACCACGCCGGACGGAGTCACCTAGTGCAG”, the binding signal was 3490 fluorescence intensity (a.u.). On to “ACACTATGATTATAATATATTTACATGTGTGAATTGTTTACGGAGTCACCTAGTGCAG”, for which the binding signal was 3640 fluorescence intensity (a.u.).

On to “ACATATAATTGCCACGTCAGCGCCACATCAATGCCACGTGCGGAGTCACCTAGTGCAG”, for which the binding signal is 26100 fluorescence intensity (a.u.). The figure for “ATGGAGCCTGACGTGGCAGCATGTAGCTGGTCCACGTCACCGGAGTCACCTAGTGCAG” is 27400 fluorescence intensity (a.u.); for “CGGCAACAGCGGTGACAACGTGACGACGGGTGACGAGGCGCGGAGTCACCTAGTGCAG” it is 5320 fluorescence intensity (a.u.); for “TTTTGCACACATGTATCATGCTGACGTCAGCATGACGTGGCGGAGTCACCTAGTGCAG” it is 61200 fluorescence intensity (a.u.). The result for “GCTAGCTAAGAGCGAGCTTCATTAACATACGAGACAGAGACGGAGTCACCTAGTGCAG” reads 4530 fluorescence intensity (a.u.); that for “CCGGAAAATCTATCTGTGCTTATAAATAGCCATTATCCAACGGAGTCACCTAGTGCAG”, 57400 fluorescence intensity (a.u.); that for “TTGGATGTTTGCCGTGGACAAGTGCTAACTGTCAAAACCCCGGAGTCACCTAGTGCAG”, 34900 fluorescence intensity (a.u.). The result for “AATATAATGGCCGCTCGCTGATGGGTGCGTCATGCACCCTCGGAGTCACCTAGTGCAG” reads 4060 fluorescence intensity (a.u.). In the case of “AGCGAGACACTTTGAGATTTAGTATGAGTCATGTAAATTACGGAGTCACCTAGTGCAG”, the binding signal was 7830 fluorescence intensity (a.u.). The figure for “GATTCGTCTCGCGATTTCCATTCAAACTGTGCAATTAGTTCGGAGTCACCTAGTGCAG” is 28000 fluorescence intensity (a.u.).
